# PubChem BioAssay (NCATS)
# Results filed as inconclusive are left out. The source made the active and inactive calls. The call rests on the fitted dose curve; in most records, active means well fitted cell-killing curve with a large enough effect; inconclusive means small, poorly fitted or top-dose-only effect; inactive means flat fitted curve, though single readings scatter.
# Test: Cell Viability - LYMP2-014 (AID 983);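 further: cells exposed to compound for 24 h at 37 °C; plate controls were DMSO only for no effect and 92 µM tetraoctylammonium bromide for full effect; nearly all actives have a fitted effect of over 50% in size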
# Conditions: LYMP2-014 lymphoblastoid cells, viability qHTS; series mostly up to 92.2 µM; activity change, negative = cytotoxicity: at the top concentration
# Source text: NIH Chemical Genomics Center [NCGC]
# NIH Molecular Libraries Screening Centers Network [MLSCN]
# National Institutes of Environmental Health Sciences [NIEHS]
# National Toxicology Program [NTP]
# We have developed a 1536-well cell-based assay for quantitative high throughput screening (qHTS) against a number of cell lines to determine in vitro cytotoxicity of small molecules. This particular assay uses a human lymphoblastoid cell line (LYMP2-014) purchased from Coriell Institute for Medical Research.
# NCGC Assay Protocol Summary:
# The CellTiter-Glo luminescent cell viability assay (Promega) is a homogeneous method to measure the number of viable cells in culture. The end point readout of this assay is based on quantitation of intracellular ATP, an indicator of metabolic activity, using the luciferase reaction. Luciferase catalyzes the oxidation of beetle Luciferin to oxyluciferin and light in the presence of ATP. The luminescent signal is proportional to amount of ATP present.
# Using the CellTiter-Glo luminescent cell viability assay, the amount of cellular ATP was measured in the lymphoblastoid cell line with complete culture medium following compound treatment for 24 hours. The assay was performed in opaque white Kalypsys 1536-well plates. In the screen, tetraoctylammonium bromide was used as positive control. Library compounds were measured for their ability to cause acute toxicity in the cell line, as reflected by a decrease in intracellular ATP levels, in a concentration-dependent manner. […] AC50 values were determined from concentration-response data modeled with the standard Hill equation.
# qHTS protocol for CellTiter Glo lymphoblastoid cellular assay
# [Step] [Parameter] [Value] [Description]
# 1. Reagent; 5 uL; 2500 lymphoblastoid cells/well
# 2. Time; 5 hr; 37 C incubation
# 4. Controls; 23 nL; Tetraoctylammonium bromide 6.4pM to 92 uM
# 5. Time; 24 hr; 37 C incubation
# 6. Reagent; 5 uL; CellTiter Glo reagent
# 7. Time; 30 min; Room Temperature
# 8. Detection; Luminescence; Viewlux plate reader
# Keywords: cell viability, cytotoxicity, lymphoblastoid cell line, luminescence, NTPHTS, NTPHTS_NCGC, NIEHS, DSSTox, MLSMR, MLSCN, NIH Roadmap, qHTS, NCGC
row,SMILES,"activity change, negative = cytotoxicity"
1,Nc1c(Br)cc([N+](=O)[O-])cc1[N+](=O)[O-],-4.01% (inactive)
2,C=C(C)CCl,-0.897% (inactive)
3,CC(C)(Cl)[N+](=O)[O-],3.8% (inactive)
4,CC(C)[N+](=O)[O-],-4.03% (inactive)
5,CC(=O)[O-].CC(=O)[O-].CC(=O)[O-].[Cr+3],-2.61% (inactive)
6,Clc1cc(Cl)c(Cl)c(Cl)c1,0.989% (inactive)
7,CC(C)CC(C)N (stereo not given),-8.24% (inactive)
8,ClCc1ccccn1,-9.81% (inactive)
9,CC(Cl)(Cl)Cl,3.16% (inactive)
10,CC(=O)CCC(C)=O,4.55% (inactive)
11,Oc1cc(Cl)cc(Cl)c1,-2.02% (inactive)
12,CCCCC(CC)COC(=O)c1ccc(C(=O)OCC(CC)CCCC)c(C(=O)OCC(CC)CCCC)c1 (stereo not given),-6% (inactive)
13,CC(C)[C@]12CC(=O)[C@H](C)[C@H]1C2,-9.79% (inactive)
14,COc1cc(-c2ccc(N)c(OC)c2)ccc1N,-5.64% (inactive)
15,Nc1ccc([N+](=O)[O-])cc1N,1.92% (inactive)
16,N#CCc1ccccc1,-4.63% (inactive)
17,CCOC(=O)CC(SP(=O)(OC)OC)C(=O)OCC (stereo not given),3.31% (inactive)
18,CC(C)(COCC1CO1)COCC1CO1 (stereo not given),-2.34% (inactive)
19,ClC(Cl)Br,-8.52% (inactive)
20,Cl/C=C/CCl,-3.25% (inactive)

row,SMILES,"activity change, negative = cytotoxicity"
1,Clc1ccc(Cl)c(Cl)c1,-2.57% (inactive)
2,CCOP(=O)(OCC)OCC,-12.7% (inactive)
3,CCCCCC[N+](=O)[O-],-4.03% (inactive)
4,O=[N+]([O-])c1ccccc1O,-6.87% (inactive)
5,O=Cc1ccc(Cl)cc1Cl,2.67% (inactive)
6,Clc1cccc(Cl)c1,-6.26% (inactive)
7,ClCC(Cl)CCl,-7.25% (inactive)
8,N#CC(Cl)(Cl)Cl,-4.47% (inactive)
9,CCNCC,1.65% (inactive)
10,Oc1cc(Cl)c(Cl)c(Cl)c1Cl,-8.7% (inactive)
11,CCCCOCC1CO1 (stereo not given),-2% (inactive)
12,CCCCCCCCCCCOC(=O)c1ccccc1C(=O)OCCCCCCCCCCC,5.37% (inactive)
13,CN(C)C(=O)Cl,-7.16% (inactive)
14,c1ccc(Nc2ccc(Nc3ccccc3)cc2)cc1,2.57% (inactive)
15,Clc1ccccc1,-3.57% (inactive)
16,N#CCBr,-3% (inactive)
17,Clc1ccc(C(Cl)(Cl)Cl)cc1Cl,-0.604% (inactive)
18,C=CC=O,-5.13% (inactive)
19,Clc1ccc(C(c2ccccc2Cl)C(Cl)(Cl)Cl)cc1 (stereo not given),-6.01% (inactive)
20,Brc1cccc(-c2ccccc2)c1,1.39% (inactive)
